# Data taken from PubChem BioAssay (NCATS).
# Inconclusive results are not listed. A number with no mark means an inactive call. Active and inactive are the calls of the source. The call rests on the fitted dose curve; in most records, active means well fitted cell-killing curve with a large enough effect; inconclusive means small, poorly fitted or top-dose-only effect; inactive means flat fitted curve, though single readings scatter.
# Assay: qHTS assay to identify small molecule inhibitors of chordoma cells - UCH-2 (AID 1259356)
# Settings: UCH-2 chordoma viability, CellTiter-Glo ATP luminescence, 48 h; series mostly up to 46.1 µM; activity change, negative = inhibition: at the top concentration
# Source text: NIH Chemical Genomics Center [NCGC]
# Chordoma is a rare and slow growing tumor that can occur anywhere along the spine, from the base of the skull to the tailbone. Current treatment options for chordoma is surgery and radiation therapy for those who are not candidates for surgery. But chordomas tend to return in the same location or surrounding areas of the original tumor after surgery and/or radiation. Chemotherapy can slow down the progression of the tumor. As chordoma is slow growing, the general cytotoxic agents that kill fast growing cells are ineffective, and some patients have been reported to respond to molecularly targeted drugs.
# NCATS Pharmaceutical Collection (NPC) containing approximately 3000 clinically approved and investigational drugs were used to screen at 15 concentrations in a chordoma cell lines, UCH-2, to identify small molecule compounds that can inhibit chordoma cell growth.
# NCGC Assay Protocol Summary:
# Human chordoma cell line UCH-2 was dispensed at 800 per well in 4uL of culture medium into white solid bottom 1536-well plates (Corning Life Sciences, Corning, NY) using a Multidrop Combi (Thermo Scientific, Waltham, MA) dispenser. The assay plates were incubated at 37 C and 5% CO2 for an overnight, and then 23nL of compounds dissolved in DMSO and positive control were transferred using a Pintool station (Wako, San Diego, CA). Compound treatment was followed by the addition of 1uL of the combination compounds (1uM Auranofin, 500nM each of Camptothecin, Doxorubicin, Rubitecan, and Topotecan) and assay medium to each well of the assay plates using Flying Reagent Dispenser (FRD, Aurora Discovery, San Diego, CA). The assay plates were incubated at 37 C and 5% CO2 for 48hr. Then 5uL of CellTiter-Glo reagent (Promega Corporation, Madison, WI) was added to each well of the assay plates using FRD. After 30min incubation at room temperature, the luminescence signal was quantified using a ViewLux plate reader (PerkinElmer, Shelton, CT).
# On the % scale 0 is the no-effect control and ±100 the full control effect; potency means the concentration at half of the fitted maximal effect.
SMILES,"activity change, negative = inhibition",Potency
CC(C)C[C@H](NC(=O)[C@@H](COC(C)(C)C)NC(=O)[C@H](Cc1ccc(O)cc1)NC(=O)[C@H](CO)NC(=O)[C@H](Cc1c[nH]c2ccccc12)NC(=O)[C@H](Cc1cnc[nH]1)NC(=O)[C@@H]1CCC(=O)N1)C(=O)N[C@@H](CCCN=C(N)N)C(=O)N1CCC[C@H]1C(=O)NNC(N)=O,13.3%,–
COc1cc(C)c(/C=C/C(C)=C/C=C/C(C)=C/C(=O)O)c(C)c1C,1.41%,–
O=C(O)/C=C/c1ccccc1,-1.11%,–
CC(=O)O[C@@H]1CC2CCC1(C)C2(C)C (stereo not given in full),7.34%,–
C(=C\c1ccncc1)/c1ccccc1,-22.8%,–
CCCCC/C=C\CCC(=O)N[C@H]1[C@H](Oc2c3cc4cc2Oc2ccc(cc2Cl)[C@@H](O[C@@H]2O[C@H](CO)[C@@H](O)[C@H](O)[C@H]2NC(C)=O)[C@@H]2NC(=O)[C@H](NC(=O)[C@@H]4NC(=O)[C@H]4NC(=O)[C@@H](Cc5ccc(c(Cl)c5)O3)NC(=O)[C@H](N)c3ccc(O)c(c3)Oc3cc(O)cc4c3)c3ccc(O)c(c3)-c3c(O[C@H]4O[C@H](CO)[C@@H](O)[C@H](O)[C@@H]4O)cc(O)cc3[C@@H](C(=O)O)NC2=O)O[C@H](CO)[C@@H](O)[C@@H]1O,0.426% [at 20.6 µM],–
CC(C)NCC(O)COc1ccccc1-n1cccc1 (stereo not given),-0.198%,–
c1ccc(-n2cnnn2)cc1,-1.26%,–
O=C(O)[C@H]1C(=CCO)O[C@H]2CC(=O)N12,-4.09%,–
COc1cc(NCCCC(C)N)c2ncccc2c1 (stereo not given),–,9.2 µM (active)
CNC(C)CCC=C(C)C (stereo not given),-7.26%,–
CO[C@@]1(NC(=O)C2SC(=C(C(N)=O)C(=O)O)S2)C(=O)N2C(C(=O)O)=C(CSc3nnnn3C)CS[C@@H]21 (stereo not given in full),17% [at 20.6 µM],–
C=CCCCCCCCCC(=O)OC,2.88%,–
COC(=O)C(CN)c1c[nH]c2ccc(OC)cc12 (stereo not given),11.9%,–
C=CCOc1ccc(CC(=O)O)cc1Cl,6.56%,–
OCCOCCOCCO,2.79%,–
CCN(CC)CCOc1ccccc1OC,-1.47%,–
CO/N=C(/C(=O)N[C@@H]1C(=O)N2C(C(=O)O)=C(COC(N)=O)CS[C@H]12)c1ccco1,-2.44%,–
Nc1ncnc2c1ncn2CCOCP(=O)(O)O,-1.08%,–
Cc1cccc(Nc2ncccc2C(=O)O)c1C,5.94%,–

SMILES,"activity change, negative = inhibition",Potency
C=Cc1c(C)c2cc3nc(cc4[nH]c(cc5nc(cc1[nH]2)C(C)=C5CCC(=O)OC)c(CCC(=O)O)c4C)[C@@]1(C)C3=CC=C(C(=O)OC)[C@H]1C(=O)OC,3.44%,–
CC[C@H]1OC(=O)[C@H](C)[C@@H](O[C@H]2C[C@@](C)(OC)[C@@H](O)[C@H](C)O2)C(C)[C@@H](O[C@@H]2O[C@H](C)C[C@H](N(C)C)[C@@H]2O)[C@](C)(OC)C[C@@H](C)C(=O)[C@H](C)[C@@H](O)[C@]1(C)O (stereo not given in full),-12.8%,–
COC(=O)c1ccccc1O,1.04%,–
Cn1c(=O)c2c(ncn2CCOC(=O)C(C)(C)Oc2ccc(Cl)cc2)n(C)c1=O,-14.9%,–
CC(C)(C)NC[C@H](O)COc1ccccc1C1CCCC1,4.75% [at 20.6 µM],–
CS(=O)(=O)c1ccc([C@@H](O)[C@@H](COC(=O)CN)NC(=O)C(Cl)Cl)cc1,8.13%,–
O=C(O)Cc1nn(Cc2ccc(Br)cc2F)c(=O)c2ccccc12,5.67%,–
Cc1ncc[nH]1,6.68%,–
CN[C@H](CC(C)C)C(=O)N[C@H]1C(=O)N[C@@H](CC(N)=O)C(=O)N[C@H]2C(=O)N[C@H]3C(=O)N[C@H](C(=O)N[C@@H](C(=O)O)c4cc(O)cc(O)c4-c4cc3ccc4O)[C@H](O)c3ccc(c(Cl)c3)Oc3cc2cc(c3O[C@@H]2O[C@H](CO)[C@@H](O)[C@H](O)[C@H]2O[C@H]2C[C@](C)(N)C(O)[C@H](C)O2)Oc2ccc(cc2Cl)[C@H]1O (stereo not given in full),10.5%,–
N=C(N)n1cccn1,20.5%,–
CC(C)CCC[C@@H](C)[C@H]1CC[C@H]2[C@@H]3CC[C@@H]4C[C@H](O)CC[C@]4(C)[C@H]3CC[C@]12C,-4.57%,–
CCOC(=O)c1cc(-c2ccccc2)nc2ccc(C)cc12,0.94%,–
O=C(OCc1ccccc1)c1cccnc1,-0.469%,–
CC(=O)[C@@]1(O)CC[C@H]2[C@@H]3C=C(Cl)C4=CC(=O)[C@@H]5C[C@@H]5[C@]4(C)[C@H]3CC[C@@]21C,6.35%,–
O=C(O)Cc1cc(I)c(Oc2ccc(O)c(I)c2)c(I)c1,2.45% [at 20.6 µM],–
CC1(C)[C@H]2CC[C@]1(C)[C@H](O)C2,-2.18%,–
CC(C)(C)CC(C)(C)c1cc(Cc2cc(C(C)(C)CC(C)(C)C)cc(-n3nc4ccccc4n3)c2O)c(O)c(-n2nc3ccccc3n2)c1,-28%,–
CC12CCC(C[N+](C)(CCC[N+](C)(C)C)C1)C2(C)C (stereo not given),-1.76%,–
Cc1c(C)c2c(c(C)c1OC(=O)CCC(=O)O)CC[C@@](C)(CCC[C@H](C)CCC[C@H](C)CCCC(C)C)O2,-2.61%,–
CCCC1C(=O)N2C(N(C)C)=Nc3ccc(C)cc3N2C1=O (stereo not given),13.9% [at 20.6 µM],–
